We go through 97 compounds from PubChem BioAssay AID463173 (ICCB-Longwood Screening Facility, Harvard Medical School, 2010).

Hit rate of the full screen: of about 52,000 compounds, about 4,300 (8.3%) were called active. This is one part of a sample in which actives are shown more often than they occur. Cut-off read from the data, not from the text of the source: active = survival mostly below about 52% (no sharp cut-off); inactive = mostly above about 56%.

The experiment has as its system DeltatarO mutant. The experiment in a line: growth inhibition of S. aureus wild type versus tarO mutant, primary screen, teichoic acid synthesis inhibitors, RN4220, OD600 (AID 463173). To be noted: OD600, 18 h, hits give low values, screened at 18.75 µg/mL (by protocol).
As for `CC(=O)Nc1cc(-c2ccccc2)nn1Cc1cccc(Cl)c1`, the survival was 57% (inactive).

As for `COc1cccc(C(=O)Nc2c(C(=O)Nc3ccc(F)cc3)oc3ccccc23)c1OC`, the survival is 60% (inactive).

Take `Cc1ccc(Nc2cc(-c3ccccc3)nc(C)n2)cc1`: the survival was 24% (active).

On to `COCCCNC(=O)C1CCN(Cc2nc(-c3ccc(OC)c(OC)c3)oc2C)CC1`, for which the survival is 88% (inactive).

Consider `COc1ccccc1NC(=O)CN1C(=O)c2cccc3cccc1c23`, for which the survival was 62% (inactive).

As for `COC(=O)c1c(NC(=O)CS(=O)(=O)c2ccc(C)cc2)sc2c1CCCCC2`, the survival was 76% (inactive).

For the compound `Oc1c(C(c2ccc(Cl)cc2Cl)N2CCCC2)sc2nc(-c3ccco3)nn12` (configuration not stated), the survival was 68% (inactive).

Regarding `COc1ccc(OC(=O)c2nc(SCc3ccc(C)cc3)ncc2Cl)cc1`, the survival is 57% (inactive).

Turning to `Cc1ccc(NC(=O)c2oc3ccc(S(=O)(=O)N4CCOCC4)cc3c2C)c(C)c1`, the survival was 125% (inactive).

Regarding `COC(=O)CN1C(=O)C(C)(C)c2cc(S(=O)(=O)Nc3ccc(Br)cc3F)ccc21`, the survival was 90% (inactive).

As for `CCCCOc1ccc(C(=O)N(Cc2ccc(C(C)C)cc2)C2CCS(=O)(=O)C2)cc1` (configuration not stated), the survival is 22% (active).

`COc1ccccc1-c1cc2nc(C)c(CCC(=O)Nc3cc(C)ccc3C)c(C)n2n1`: the survival is 60% (inactive).

As for `Cc1cc(C)cc(NC(=O)c2cccc3c2C(=O)N(C2CCCCC2)C3)c1`, the survival was 33% (active).

On to `Cc1ccc(NC(=O)c2oc3ccccc3c2NC(=O)C23CC4CC(CC(C4)C2)C3)cc1`, for which the survival was 75% (inactive).

Regarding `Nc1n[nH]c(N)c1N=Nc1ccc(Cl)cc1`, the survival was 64% (inactive).

On to `COc1ccc(Cn2c(CCC(=O)Nc3ccc(Br)c(C)c3)nc3cccnc32)cc1`, for which the survival is 71% (inactive).

With `Cc1ccc2c(c1)N(C(=O)NCc1ccccc1)CCO2`, the survival was 79% (inactive).

As to `Cc1nc(SC(C)C(=O)Nc2ccccc2Cl)cc(-c2ccccc2)n1` (configuration not stated), the survival is 61% (inactive).

Turning to `CN1CCN(C(=O)C(=O)Nc2c3c(nn2-c2ccc(F)cc2)CSC3)CC1`, the survival was 72% (inactive).

With `CC(C)CCOc1ccc(C(=O)NCC2OCCc3ccccc32)cc1` (configuration not stated), the survival is 39% (active).

As for `Fc1ccc(C2=CC(c3ccc(F)cc3)n3c(nc4ccccc43)N2)cc1` (configuration not stated), the survival was 87% (inactive).

As for `CCOc1cccc(C2Nc3ccccc3-c3cc(C)nn32)c1O` (configuration not stated), the survival was 195% (inactive).

Take `CC(=O)Nc1ccc(NC(=O)c2oc3c(c2C)-c2nn(Cc4ccccc4Cl)cc2CC3)cc1`: the survival is 61% (inactive).

Take `O=C(Nc1ccccc1F)c1ccc(-c2ccccc2)s1`: the survival was 81% (inactive).

Consider `COc1ccc(/C=C/c2noc(-c3ccccc3O)n2)cc1OC`, for which the survival was 130% (inactive).

`Cc1ccccc1CN1C(=O)C(O)(CC(=O)c2cccc(Br)c2)c2ccccc21` (configuration not stated): the survival was 71% (inactive).

With `Clc1ccccc1-c1nc(Nc2ccccc2)nc2ccc(Br)cc12`, the survival is 47% (active).

Take `CCc1ccc(NC(=O)Cn2c(=O)n(CCCCC(=O)NCCc3ccccc3)c(=O)c3ccccc32)cc1`: the survival is 84% (inactive).

For `O=C(COc1ccc(Cl)cc1)Nc1nnc(S(=O)(=O)N2CCCCCC2)s1`, the survival is 55% (active).

In the case of `CCOc1ccccc1C(=O)NCC(c1ccc(N(C)C)cc1)N1CCc2ccccc21` (configuration not stated), the survival was 102% (inactive).

Take `COc1ccc(S(=O)(=O)c2c(O)c(C)cc(NC(=O)c3ccccc3)c2C(C)C)cc1`: the survival is 80% (inactive).

For `CCN(c1ccccc1)S(=O)(=O)c1nnc(NC(=O)C(C)(C)C)s1`, the survival is 49% (inactive).

Take `O=C(NC1CC1)c1ccc(Cn2c(SCc3ccc(F)cc3)nc3cccnc32)cc1`: the survival was 78% (inactive).

As to `COC(=O)c1ccccc1NC(=O)c1nc(S(=O)(=O)Cc2cccc(C)c2)ncc1Cl`, the survival is 39% (active).

For `Cn1c2ccccc2c2c(C(=O)N3CCN(c4ccc(F)cc4)CC3)cn(C3CCCCC3)c(=O)c21`, the survival is 132% (inactive).

For the compound `CC(=O)c1cc(-c2ccc(F)cc2)n(CCC(=O)Nc2nc3ccc(C)cc3s2)c1C`, the survival is 69% (inactive).

As to `N#Cc1ccccc1Cn1c(=O)n(Cc2ccc(C(=O)NC3CCN(Cc4ccccc4)CC3)cc2)c(=O)c2ccccc21`, the survival was 90% (inactive).

For the compound `CCOC(=O)c1ccc(N2C(=O)c3n[nH]c(-c4ccco4)c3C2c2ccc(O)c(OCC)c2)cc1` (configuration not stated), the survival was 69% (inactive).

Regarding `Cc1ccc(C)c(NC(=O)CCn2nc(C)c3c(C)n(-c4ccccc4)nc3c2=O)c1`, the survival was 37% (active).

With `COc1ccccc1NC(=O)COC(=O)CC(C)(C)CC1=NS(=O)(=O)c2ccccc2N1`, the survival is -1% (active).

Turning to `CCC1CN(C(=O)NCc2ccc(C)cc2)c2cc(Cl)ccc2O1` (configuration not stated), the survival was 93% (inactive).

In the case of `Cc1ncc(CO)c2c1Oc1nc(-c3ccc(F)cc3)nc(SCC(=O)N3CCCCC3)c1C2`, the survival is 52% (inactive).

For the compound `CC(=O)N1CCCc2cc(S(=O)(=O)N3CCCC(C(=O)Nc4cc(Cl)ccc4C)C3)ccc21` (configuration not stated), the survival was 124% (inactive).

With `CCC(=O)Nc1ccccc1-c1nc2ccccc2n(CC(=O)Nc2ccc(C)c(C)c2)c1=O`, the survival was 47% (inactive).

As for `Cn1nc(C(=O)NCc2cccc(Cl)c2)c2c1-c1ccccc1SC2`, the survival was 74% (inactive).

Regarding `CCOc1ccc(CNC(=O)c2ccccc2NC(=O)c2nsc3ccccc23)cc1`, the survival is -5% (active).

On to `CCOC(=O)c1c(NC(=O)c2cc(CC)on2)sc(C(C)=O)c1C`, for which the survival was 52% (inactive).

For `CC(=O)Nc1ccc(S(=O)(=O)NC2(C(F)(F)F)C(=O)Nc3c2c(=O)[nH]c(=O)n3-c2cccc(Cl)c2)cc1` (configuration not stated), the survival is 84% (inactive).

For `CCCCNC(=O)C1CCN(Cc2cccc(OC)c2O)CC1`, the survival was 78% (inactive).

Regarding `CC(=O)N1CCCc2cc(S(=O)(=O)N3CCCC(C(=O)NCc4ccccc4Cl)C3)ccc21` (configuration not stated), the survival was 95% (inactive).

For `O=C(CSc1oc(-c2ccccc2)nc1S(=O)(=O)c1ccc(Cl)cc1)c1ccccc1`, the survival was 44% (active).

As for `Cc1ccccc1OCc1ccc(-c2nc(C#N)c(NCc3cccnc3)o2)o1`, the survival was 43% (active).

Take `CCOC(=O)c1c(NC(=O)c2nc(SCC)ncc2Cl)sc2c1CCCC2`: the survival is 91% (inactive).

For `CCOc1ccc(NC(=O)CNS(=O)(=O)c2ccc(Br)s2)cc1`, the survival is 49% (inactive).

`CCOC(=O)c1cc(C)n(CC2CCC(C(=O)Nc3ccc(C)cc3)CC2)c1C` (configuration not stated): the survival is 98% (inactive).

Regarding `O=C(NC1CCCCC1)c1ccc(CSc2nc3cccnc3n2Cc2cccc(F)c2)cc1`, the survival was 83% (inactive).

As for `Cc1ccc(-c2cc(C(F)(F)F)n3nc(C(=O)Nc4ccc(Cl)cc4Cl)cc3n2)cc1`, the survival is 81% (inactive).

Regarding `O=C(COc1ccccc1Cl)Nc1nnc(S(=O)(=O)N2CCCCCC2)s1`, the survival is 70% (inactive).

Consider `Cc1nc2cc(-c3ccccc3)nn2c(C)c1CCC(=O)NCCc1ccccc1`, for which the survival was 54% (inactive).

Take `O=C1OC2(CCCC2)OC(=O)C1=CNc1ccccc1`: the survival was 96% (inactive).

Turning to `CCn1cc2nc(SCc3cccc(F)c3)n(CCc3ccccc3)c(=O)c2n1`, the survival was 71% (inactive).

Consider `COc1ccc(CNC(=O)c2cc(=O)c3cc(C)ccc3o2)cc1`, for which the survival is 45% (active).

For the compound `CC(C)C(OC(=O)c1cccs1)C(=O)NC1CCCC1` (configuration not stated), the survival was 96% (inactive).

As for `CCC1CN(S(=O)(=O)c2cc(-c3cc(C)no3)ccc2C)c2cc(Cl)ccc2O1` (configuration not stated), the survival is 75% (inactive).

As to `O=C(NCc1ccc(F)cc1)c1cc2n(n1)CCCN(Cc1ccc(F)cc1)C2=O`, the survival was 64% (inactive).

As to `CC(=O)Nc1nc(-c2cccs2)nc2c1c(=O)oc1ccccc12`, the survival was 92% (inactive).

For `COc1ccc(-c2csc(N)n2)cc1C`, the survival was 97% (inactive).

Regarding `CCOC(=O)c1c(S(=O)(=O)NCC(=O)N(C)Cc2ccccc2)c(C)n(C)c1C`, the survival is 89% (inactive).

For `CCOc1ccc(NC(=O)c2cc3sc(Cl)cc3n2CC)cc1`, the survival is 84% (inactive).

For the compound `COc1cc2ccccc2cc1C(=O)Nc1ccc2oc(-c3cc(Br)ccc3Cl)nc2c1`, the survival was 75% (inactive).

For the compound `Cc1ccc(OCc2cc(=O)n3c4c(sc3n2)CCCC4)cc1C`, the survival was 82% (inactive).

Consider `CC(C)c1ccc(Nc2cc(C(=O)NCCc3ccccc3)c3ccccc3n2)cc1`, for which the survival was 81% (inactive).

Take `O=C(Cn1cc(C(=O)c2ccco2)c2ccccc21)Nc1ccccc1C(F)(F)F`: the survival was 74% (inactive).

Consider `O=C(c1cc2c(Cl)nc3ccccc3c2s1)N1CCCCC1`, for which the survival was 46% (active).

Take `CC(C)c1ccc(NC(=O)CCNS(=O)(=O)c2ccc3c(c2)CCCC(=O)N3)cc1`: the survival is 77% (inactive).

As to `COc1ccc(OC)c(NC(=O)CCn2cnnn2)c1`, the survival was 80% (inactive).

In the case of `COc1cc(C2CC(=O)N(c3ccccc3)C3=C2C(=O)OC3)cc(OC)c1OC` (configuration not stated), the survival is 72% (inactive).

Take `CCN(CC)c1ccc2cc(-c3nc(-c4ccccc4F)no3)c(=O)oc2c1`: the survival is 101% (inactive).

As to `O=C(NCc1cccc(Cl)c1)c1cc2c(s1)-c1ccccc1OC2`, the survival is 50% (inactive).

For the compound `CCOc1ccc(C2c3c(-c4ccc(C)cc4)n[nH]c3C(=O)N2c2ccc(Cl)cc2)cc1` (configuration not stated), the survival is 91% (inactive).

Take `CCCCn1c(COc2cccc(OC)c2)nc2ccccc21`: the survival is 57% (inactive).

For `O=S(=O)(c1ccc(Cl)cc1)c1nc(-c2ccco2)oc1SCc1ccccc1F`, the survival is 62% (inactive).

Consider `COc1cccc(C2C(C(=O)Nc3ccccc3OC)=C(C)Nc3nc4ccccc4n32)c1` (configuration not stated), for which the survival is 51% (inactive).

As to `CCOc1ccccc1NC(=O)CCCc1nc(-c2ccccc2Cl)no1`, the survival was 38% (active).

Take `CC1(c2ccccc2)CC(C)(C)N(C(=O)c2cccc(Cl)c2)c2ccccc21` (configuration not stated): the survival is 8% (active).

With `CCOc1cc(C(=O)Nc2ccc(-c3nnc4n3CCCCC4)cc2)cc(OCC)c1OCC`, the survival was 69% (inactive).

For `CCCCCNc1nc2c(-c3ccccc3)nnn2c2ccccc12`, the survival is 80% (inactive).

Regarding `CC(C)(C)OC(=O)N1CCC(c2c(C(=O)NCc3ccccn3)cnn2-c2ccccc2)CC1`, the survival is 101% (inactive).

Consider `CC1=NN(c2ccccc2)C(c2ccccc2)C1` (configuration not stated), for which the survival is 101% (inactive).

Consider `Cc1cccc(C2CC(=O)Nc3cc4c(cc32)OCO4)c1` (configuration not stated), for which the survival was 77% (inactive).

For the compound `O=C(Cn1c(C(=O)N(Cc2ccco2)CC2CCCO2)cc2sccc21)c1ccccc1` (configuration not stated), the survival is 68% (active).

Take `O=S(=O)(NCC(c1cccs1)S(=O)(=O)c1ccccc1)c1ccc(F)c(C(F)(F)F)c1` (configuration not stated): the survival was 92% (inactive).

`Cc1ccc(CCNC(=O)c2ccc(NC(=O)N3CC(C)Sc4ccccc43)cc2)cc1` (configuration not stated): the survival was 73% (inactive).

With `CCn1ccc2c(OCC(=O)Nc3ccc(C(C)=O)cc3)cccc2c1=O`, the survival was 66% (inactive).

As for `COc1ccc(OCc2ccc(-c3nc(C#N)c(NCc4cccnc4)o3)o2)cc1`, the survival is 56% (inactive).

Consider `CC(C)OC(=O)c1ccc(Cn2nnc3sc4c(c3c2=O)CCCC4)cc1`, for which the survival is 20% (active).

For the compound `CC(=O)Nc1ccc(NC(=O)CSc2nc3ccccc3nc2N2CCOCC2)cc1`, the survival is 83% (inactive).
